Consider 52 molecules from PubChem BioAssay AID686978 (National Center for Advancing Translational Sciences (NCATS), 2013).

SMILES strings stand for the structures. Values joined by “and” are separate entries in the source; they are usually repeats but may differ in a detail not shown here. Equal values may be shown once. The whole screen tested about 420,000 compounds, of which about 64,000 (15%) were called active. Not shown: some 27% with an inconclusive outcome. Only a sample is shown. A number with no mark means an inactive call. The call rests on the fitted dose curve; in most records, active means well fitted inhibition curve with a large enough effect; inconclusive means small, poorly fitted or top-dose-only effect; inactive means flat fitted curve, though single readings scatter.
On the % scale 0 is the no-effect control and ±100 the full control effect; potency means the concentration at half of the fitted maximal effect.

This assay is described as follows: qHTS for Inhibitors of human tyrosyl-DNA phosphodiesterase 1 (TDP1): qHTS in cells in absence of CPT. Further: nearly all actives have a fitted effect of over 55% in size. The conditions noted are these: DT40 Tdp1-/- hTDP1 cells, no CPT, ATP luminescence, 48 h; activity change, negative = growth inhibition: at 46.2 µM (top of the series). The essentials:
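Readout: luminescence from CellTiter-Glo after 30 min in the dark at RT. Cells: DT40 Tdp1-/- with stable hTDP1, 400/well. Exposure: compounds alone, ≥48 hr, 37 °C.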
In general terms: In qHTS, concentration-response curves come from the screen itself.
As to `CC(=O)Cn1cnc2c(cnn2-c2ccccc2)c1=O`, the “activity change, negative = growth inhibition” value is 1.02%.
As to `Cc1cn(C2CC(O)C(CO)O2)c(=O)n(CCCc2ccccc2)c1=O` (configuration not stated), the “activity change, negative = growth inhibition” value is -14.7%.
Regarding `COc1cc(C2CC(=O)N3CN(Cc4ccccc4)CSC3=C2C#N)ccc1OCc1ccccc1` (configuration not stated), the “activity change, negative = growth inhibition” value was -22%.
`COc1ccc(N2CCN(Cc3nnc(-c4ccccc4)o3)CC2)cc1`: the “activity change, negative = growth inhibition” value was 3.5%.
For the molecule `COc1ccc(OC)c(NC(=O)C2CCCN2S(=O)(=O)c2cccc3nsnc23)c1` (configuration not stated), the “activity change, negative = growth inhibition” value was -11.2%.
The same measure, in the same setting: in the case of `CSc1nnc(-c2ccncc2)n1CCCN1CCCC1=O` it was -13.2%; in that of `CC[C@]12c3[nH]c4cc(CCC(=O)N(C)C)ccc4c3CCN1C(=O)[C@@H](CC(=O)NCCCN(C)C)C[C@@H]2C(=O)N1CCN(C(=O)c2ccco2)CC1`, -4.3%.
Same read-out and setting: in the case of `O=C(NCc1ccccc1)c1cc(-c2cccc(Cl)c2)on1` it was -15.6%.
On to `Cc1ccc(-c2c3c(=O)n(C)c(=O)n(C)c3cn2-n2cnnc2)cc1`, for which the Potency is 20.6 µM (active).
For `O=C(CSc1nn(-c2ccc(F)cc2)c(=S)s1)NC1CCS(=O)(=O)C1` (configuration not stated), the “activity change, negative = growth inhibition” value was -16.7%.
Still for that read-out and setting: in the case of `CCCS(=O)(=O)NC(=O)C1(C)CCCN(C(=O)c2cc(C)on2)C1` (configuration not stated) it was 0.826%.
The same measure, in the same setting: then `NS(=O)(=O)c1ccc(CNC(=O)c2ccc(Cl)cc2[N+](=O)[O-])cc1`, with -20.7%.
`CC1(C)Cc2ccccc2-c2[nH]c(=S)[nH]c(=O)c21`: the “activity change, negative = growth inhibition” value was 12.1%.
The same measure, in the same setting: then `COc1ccc2c(c1)c1ncn(Cc3ccccn3)c(=O)c1n2C`, with 4.45%; and `Cc1ccc(S(=O)(=O)CC(=O)Nc2nnc(C)s2)cc1`, with 3.14%; and `Cc1noc(NS(=O)(=O)c2ccc(NC(=O)c3oc4ccc(F)cc4c3C)cc2)c1C`, with 7.6%.
The same measure, in the same setting: in the case of `COc1ccc(C(=O)NCCCN2CCOCC2)cc1Br` it was 6.89%; in that of `Cc1c(C(=O)OCC(=O)N2CCCC2=O)oc2ccccc12`, 5.48%.
On the same count and under the same terms, in the case of `O=C1NC(=O)C2C1C(c1ccc([N+](=O)[O-])cc1)=NN2Cc1ccccc1` (configuration not stated) it was 7.2%; in that of `COc1cccc(NC(=O)CN(C)C(=O)CSC(=S)N2CCCC2)c1`, -5.25%.
As to `Cc1csc(NC(=O)c2ccc(C)s2)n1`, the “activity change, negative = growth inhibition” value was -3.86%.
In the case of `COc1ccc(Nc2ncc(C(=O)N3CCN(c4ccccc4OC)CC3)c3ccccc23)cc1`, the Potency is 25.9 µM (active) and 5.8 µM (active).
As for `CNc1ccc(-c2nc(-c3ccccc3C)no2)cc1[N+](=O)[O-]`, the “activity change, negative = growth inhibition” value was -16%.
Consider `Nc1nc(NCc2ccccc2)n(-c2ccccc2)n1`, for which the “activity change, negative = growth inhibition” value is -8.65%.
As for `O=C(NCc1ccc(F)cc1)c1cc(C2CCCCN2C(=O)c2ccccn2)on1` (configuration not stated), the Potency is 20.6 µM (active).
Turning to `COC(=O)c1ccc(C2CC(=O)Nc3cc(OC)c(OC)cc32)cc1` (configuration not stated), the “activity change, negative = growth inhibition” value was -16.9%.
`Cc1cc(Br)cn2c(Cc3cccc(F)c3)c(-c3cccc(Br)c3)nc12`: the Potency is 23.1 µM (active).
In the case of `C/C=C/C(=O)OCc1csc(CC(=O)Nc2ccccc2C)n1`, the “activity change, negative = growth inhibition” value was 7.75%.
Same read-out and setting: then `Cc1nc(N)c(Br)c(C)c1Br`, with -49.5%.
With `Cc1c(C(=O)N2CCCC2)oc2c1-c1nn(CC(=O)NCc3ccc(OC(C)C)cc3)cc1CC2`, the Potency was 20.6 µM (active).
As to `CC(=O)Nc1ccc(C(=O)CSc2nnc(Cc3ccccc3)o2)cc1`, the “activity change, negative = growth inhibition” value was -11.9%.
Consider `CCCCCn1nnnc1-c1nc2cc3ccccc3cc2[nH]c1=O`, for which the Potency was 2.59 µM (active).
For `COc1cccc(CN2CCC3(CC2)c2ccccc2[C@@H](NC(=O)c2ccccc2OC)[C@@H]3O)c1`, the Potency was 16.4 µM (active).
As to `O=C1C=C(c2cccc(Cl)c2)C[C@@H](c2ccc(F)cc2)C1`, the “activity change, negative = growth inhibition” value is -20.4%.
With `CC(=O)O[C@]1(C(C)=O)CC[C@H]2[C@@H]3CCC4=CC(=O)CC[C@]4(C)[C@@]3(F)[C@@H](O)C[C@@]21C`, the “activity change, negative = growth inhibition” value is -9%.
The same measure, in the same setting: in the case of `COC(=O)/C=C/C(=O)NCc1ccco1` it was -5.88%.
Consider `COc1ccc(N2CCN(C(=O)CNC(=O)c3ccc(Br)o3)CC2)cc1`, for which the “activity change, negative = growth inhibition” value was 0.433%.
The same measure, in the same setting: then `CCCC1NC(=S)NC(C)=C1C(C)=O` (configuration not stated), with 5.2%; and `N#C/C(=C(\O)C(F)(F)F)c1nnc2n1CCCCC2`, with -0.657%; and `CCOC(=O)c1c(C)[nH]c(C)c1S(=O)(=O)N1CCCC(C(=O)NCc2ccccc2Cl)C1` (configuration not stated), with -27.1%.
Same read-out and setting: then `C(#CCN1CCOCC1)CCCN1CCOCC1`, with -4.04%; and `FC(F)(F)c1cc(C(F)(F)F)c2ccc(N3CCN(c4ccccc4)CC3)nc2n1`, with -21.5%.
For the molecule `COC(=O)c1ccc(NCc2cc(O)ccc2O)cc1`, the Potency was 4.61 µM (active).
On to `CC(=O)Oc1ccc(OC(C)=O)c2c1C1C=CC2CC1`, for which the Potency was 16.4 µM (active).
Consider `CCN(CC(=O)Nc1ccc(NC(C)=O)cc1)C(=O)CSC(=S)N1CCCC1`, for which the Potency was 7.31 µM (active).
As to `COc1cc(C2C(C(=O)c3sc(C)nc3C)=C(O)C(=O)N2CCN(C)C)cc(OC)c1OC` (configuration not stated), the “activity change, negative = growth inhibition” value was 9.07%.
The same measure, in the same setting: then `N#CCc1c(C#N)c(N)nc(N2CCCC2)c1C#N`, with -12.4%.
With `O=c1c2ccccc2c(-c2ccccc2)nn1-c1ccccn1`, the “activity change, negative = growth inhibition” value was -23%.
Still for that read-out and setting: then `CCC(=O)Nc1cc(C(F)(F)F)ccc1N1CCCC1`, with -2.98%; and `Cc1cc(N2C(=O)C(=O)/C(=C(/O)c3ccc(Cl)cc3)C2c2cccc(Br)c2)no1` (configuration not stated), with -5.42%; and `O=C(c1ccc(Cl)c(Cl)c1)N1CCCC1`, with -8.49%.
Regarding `COC(=O)NNC1=CC(=O)CC(C)(C)C1`, the “activity change, negative = growth inhibition” value was -5.15%.
